# In PubChem BioAssay (NCATS):
# Where “and” joins values, the source holds several entries; their conditions need not be identical. Equal entries are not always repeated. Results filed as inconclusive are left out. Where a structure was tested more than once in an assay, its records may differ in their call. Calls of active or inactive are those of the source. Unless noted, the call rests on the fitted dose curve.
# Experiments:
# [1] = target: Bile acid receptor (Homo sapiens) (UniProt Q96RI1); assay: qHTS assay for small molecule agonists of farnesoid X receptor signaling (AID 588527); conditions: HEK293T FXR-UAS-bla, beta-lactamase ratio, 16 h; activation: stronger effect = higher value;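 further: series mostly up to about 77 µM; 0% = vehicle basal and 100% = reference agonist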
# Chain of Bile acid receptor (Homo sapiens) (Q96RI1 whole entry, looked up): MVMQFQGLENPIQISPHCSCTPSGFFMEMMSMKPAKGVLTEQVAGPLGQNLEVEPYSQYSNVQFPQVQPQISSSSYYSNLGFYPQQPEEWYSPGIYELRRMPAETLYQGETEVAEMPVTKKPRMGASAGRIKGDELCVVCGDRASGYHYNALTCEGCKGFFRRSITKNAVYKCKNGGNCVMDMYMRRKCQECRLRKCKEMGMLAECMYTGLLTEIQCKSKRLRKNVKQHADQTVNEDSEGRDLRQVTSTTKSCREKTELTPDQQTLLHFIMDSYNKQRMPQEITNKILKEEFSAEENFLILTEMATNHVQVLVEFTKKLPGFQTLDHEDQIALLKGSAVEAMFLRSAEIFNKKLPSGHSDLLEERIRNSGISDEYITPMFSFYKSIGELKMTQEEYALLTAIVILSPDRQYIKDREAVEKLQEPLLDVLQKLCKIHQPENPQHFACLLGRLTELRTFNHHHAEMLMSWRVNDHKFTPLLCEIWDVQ
# Summary of the method: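 FXR-UAS-bla HEK293T cells (10% dialyzed FBS) preincubated 5-7 h at 37 C, then compounds at up to 92 uM for 16 h at 37 C. CCF4 beta-lactamase read-out after 2 h RT. Normalized to chenodeoxycholic acid (100 uM) and DMSO; Hill fit gave EC50 and efficacy.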
# [2] = target: Peroxisome proliferator-activated receptor delta (Homo sapiens) (UniProt Q03181); assay: qHTS assay for small molecule agonists of peroxisome proliferator-activated receptor delta signaling (AID 588534);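 further: 0% = DMSO basal wells and 100% = positive control agonist at 10 µM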
# Chain of Peroxisome proliferator-activated receptor delta (Homo sapiens) (Q03181 whole entry, looked up): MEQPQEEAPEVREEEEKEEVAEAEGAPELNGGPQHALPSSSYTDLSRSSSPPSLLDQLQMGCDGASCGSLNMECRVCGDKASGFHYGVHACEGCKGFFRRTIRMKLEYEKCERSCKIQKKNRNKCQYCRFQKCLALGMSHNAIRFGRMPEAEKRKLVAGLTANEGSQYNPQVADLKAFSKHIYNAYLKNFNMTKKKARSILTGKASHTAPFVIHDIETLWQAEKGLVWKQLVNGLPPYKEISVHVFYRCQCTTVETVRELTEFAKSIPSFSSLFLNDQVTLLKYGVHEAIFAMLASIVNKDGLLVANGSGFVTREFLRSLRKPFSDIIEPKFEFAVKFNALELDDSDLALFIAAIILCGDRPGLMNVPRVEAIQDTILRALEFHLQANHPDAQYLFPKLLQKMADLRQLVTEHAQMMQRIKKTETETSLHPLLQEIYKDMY
# Summary of the method: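 Fluorescence from CCF4 substrate cleavage by beta-lactamase reporter, read 2 hrs at RT, measured agonist activity. Compounds were tested with 18 hrs exposure at 37 C. Concentration-response data fitted to Hill equation.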
# [3] = target: Vitamin D3 receptor (Homo sapiens) (UniProt P11473); assay: qHTS assay for small molecule agonists of vitamin D receptor signaling (AID 588543);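 further: 0% = DMSO basal and 100% = reference agonist control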
# Chain of Vitamin D3 receptor (Homo sapiens) (P11473 whole entry, looked up): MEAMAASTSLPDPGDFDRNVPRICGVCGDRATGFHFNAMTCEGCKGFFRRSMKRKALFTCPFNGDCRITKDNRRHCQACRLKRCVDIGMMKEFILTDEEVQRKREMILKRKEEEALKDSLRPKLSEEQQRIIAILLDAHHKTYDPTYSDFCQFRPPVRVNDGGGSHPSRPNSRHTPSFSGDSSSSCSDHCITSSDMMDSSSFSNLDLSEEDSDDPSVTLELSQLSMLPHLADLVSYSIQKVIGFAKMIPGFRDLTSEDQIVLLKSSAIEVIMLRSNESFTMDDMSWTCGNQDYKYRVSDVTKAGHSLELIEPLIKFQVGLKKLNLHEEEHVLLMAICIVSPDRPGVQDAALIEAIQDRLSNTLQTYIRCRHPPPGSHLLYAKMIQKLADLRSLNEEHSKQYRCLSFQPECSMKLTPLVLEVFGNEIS
# Summary of the method: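 Agonist-mode beta-lactamase reporter: HEK293T VDR-UAS-bla cells in charcoal-stripped 2% FBS, compound series 16 h 37 C, CCF4 2 h RT. EC50 from Hill fit, scaled against DMSO and 50 nM calcitriol control.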
# [4] = target: Thyroid hormone receptor beta (Homo sapiens) (UniProt P10828); assay: qHTS assay for small molecule agonists of thyroid hormone receptor beta signaling (AID 588545);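 further: 0% = DMSO only and 100% = 10 nM T3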
# Chain of Thyroid hormone receptor beta (Homo sapiens) (P10828 whole entry, looked up): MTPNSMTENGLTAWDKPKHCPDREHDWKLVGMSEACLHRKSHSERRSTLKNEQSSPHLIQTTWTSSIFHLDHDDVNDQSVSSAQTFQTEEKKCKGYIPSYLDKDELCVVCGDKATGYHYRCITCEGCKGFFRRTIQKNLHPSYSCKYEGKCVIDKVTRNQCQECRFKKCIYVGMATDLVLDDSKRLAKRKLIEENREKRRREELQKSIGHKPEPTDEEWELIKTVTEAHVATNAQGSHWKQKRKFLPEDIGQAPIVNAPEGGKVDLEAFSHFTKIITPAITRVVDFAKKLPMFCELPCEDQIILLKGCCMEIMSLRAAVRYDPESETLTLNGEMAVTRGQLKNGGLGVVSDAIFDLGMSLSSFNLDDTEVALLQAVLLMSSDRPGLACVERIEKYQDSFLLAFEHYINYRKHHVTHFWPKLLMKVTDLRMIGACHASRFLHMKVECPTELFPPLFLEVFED
# Summary of the method: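 Beta-lactamase reporter activity under TR response element control is measured in HEK 293 cells after 18 hrs compound exposure. Signal is ratiometric CCF4 fluorescence, 460/530 nm.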
# [5] = qHTS assay for small molecule activators of the p53 signaling pathway (AID 651743; active means well fitted activation curve with a large enough effect in the signal ratio, not every such curve was filed as active; the % refers to the signal ratio; further: potency means the concentration at half of the fitted maximal effect; on activation: series mostly up to about 92 µM; % of control where 0% means no effect); conditions: HCT-116 p53RE-bla, beta-lactamase FRET ratio, 16 h; activation: stronger effect = higher value
# Summary of the method: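 Read-out is fluorescence intensity from the LiveBLAzer B/G FRET substrate, added for 2 hours at room temperature after HCT-116 p53RE-bla cells had been incubated with compounds for 16 hours at 37 C.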
# [6] = qHTS assay for environmental chemicals that activate the Aryl hydrocarbon Receptor (AhR) signaling pathway (AID 651777; active means well fitted curve in the direction sought with a large enough effect; an effect the other way counts as inactive or inconclusive; further: nearly all actives have a fitted effect of over 15% in size; further: potency means the concentration at half of the fitted maximal effect; on activation: % of control where 0% means no effect); conditions: 1A2-DRE human hepatoma cells, luciferase, 24 h; activation: stronger effect = higher value
# Summary of the method: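 AhR activation is scored as a rise in luciferase from a stable DRE–CYP1A2 promoter construct in human hepatoma cells. Treatment lasts 24 hr at 37 C; detection uses One-Glo after 30 min at room temperature.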
# [7] = target: Peroxisome proliferator-activated receptor alpha (Homo sapiens) (UniProt Q07869); assay: qHTS assay for small molecule agonists of the peroxisome proliferator-activated receptor alpha (PPARalpha) signaling pathway (AID 651778; active means well fitted curve in the direction sought with a large enough effect; an effect the other way counts as inactive or inconclusive; further: % of control where 0% means no effect); conditions: PathHunter PPARalpha complementation, chemiluminescence, 6 h; max response: stronger effect = higher value
# Chain of Peroxisome proliferator-activated receptor alpha (Homo sapiens) (Q07869 whole entry, looked up): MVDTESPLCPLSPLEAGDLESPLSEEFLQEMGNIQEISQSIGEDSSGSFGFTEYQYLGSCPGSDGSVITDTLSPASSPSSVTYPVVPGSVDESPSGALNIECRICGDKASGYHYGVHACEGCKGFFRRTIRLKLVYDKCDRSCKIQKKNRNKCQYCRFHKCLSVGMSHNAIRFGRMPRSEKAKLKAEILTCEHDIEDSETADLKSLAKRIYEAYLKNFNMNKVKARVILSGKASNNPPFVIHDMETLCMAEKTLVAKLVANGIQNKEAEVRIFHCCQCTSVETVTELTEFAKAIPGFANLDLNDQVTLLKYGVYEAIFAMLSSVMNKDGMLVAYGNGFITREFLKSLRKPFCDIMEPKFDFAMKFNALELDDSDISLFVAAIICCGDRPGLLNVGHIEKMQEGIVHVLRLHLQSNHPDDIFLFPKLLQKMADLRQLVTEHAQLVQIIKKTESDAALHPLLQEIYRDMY
# Summary of the method: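 Chemiluminescence from complemented enzyme reported PPARalpha activation in cells after 6 hr of compound treatment at 37 C. The detection reagent was incubated for 60 min at room temperature, and compounds were scored as agonists.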
# [8] = qHTS assay for small molecule agonists of the antioxidant response element (ARE) signaling pathway measured by Nrf2-dependant transcriptional activity (AID 720636; active means well fitted curve in the direction sought with a large enough effect in the repeat runs; an effect the other way counts as inactive or inconclusive;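 further: HepG2 cells with an ARE-driven luciferase reporter; % of control where 0% means no effect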)
# Summary of the method: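 First, ARE-luc HepG2 cells attached for 6 hr at 37 C in 1% dialyzed FBS medium. Next, compound or DMSO was added and incubated 16 hr. Finally, ONE-Glo reagent was added and luminescence measured after 30 min.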
# [9] = qHTS assay for small molecule agonists of the antioxidant response element (ARE) signaling pathway measured by Nrf2-dependant transcriptional activity - cell viability counter screen (AID 720653; active means well fitted curve in the direction sought with a large enough effect in the repeat runs; an effect the other way counts as inactive or inconclusive; further: potency means the concentration at half of the fitted maximal effect; on max response: on the % scale 0 is the no-effect control and ±100 the full control effect); conditions: ARE-bla HepG2 viability, CellTiter-Glo ATP luminescence, 16 h; max response: stronger effect = lower value
# Summary of the method: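 Cytotoxicity counter screen: intracellular ATP quantified by CellTiter-Glo luminescence in the same ARE-bla HepG2 plates, after 16 h compound exposure and a 2 h beta-lactamase substrate step.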
# [10] = qHTS assay for cell viability of HEK293 cells (AID 743288; active means well fitted curve in the direction sought with a large enough effect; an effect the other way counts as inactive or inconclusive; further: nearly all actives have a fitted effect of over 50% in size; further: potency means the concentration at half of the fitted maximal effect; on max response: on the % scale 0 is the no-effect control and ±100 the full control effect); conditions: ATP luminescence (CellTiter-Glo), 18 h; max response: stronger effect = lower value
# Summary of the method: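 Total intracellular ATP, measured with a luciferase-coupled reagent, indicates the number of viable HEK293 cells. Exposure to test chemicals lasts 18 h at 37 C in 1,536-well format at 2,000 cells/well.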
# [11] = qHTS assay for cell viability of the p53RE-bla HCT-116 cell line (AID 743292; active means well fitted curve in the direction sought with a large enough effect; an effect the other way counts as inactive or inconclusive; further: on the % scale 0 is the no-effect control and ±100 the full control effect; nearly all actives have a fitted effect of over 55% in size)
# Summary of the method: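 Quantitative high-throughput format: compounds in DMSO were pinned onto p53RE-bla HCT-116 cells (4,000/well) and incubated 16 h at 37 C. Total intracellular ATP, read by CellTiter-Glo luminescence, reflects viable cell number.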
# [12] = qHTS assay for small molecule activators of the human pregnane X receptor (PXR) signaling pathway (AID 720659; call rule not given here; further: 0% is about no effect)
# [13] = target: Glucocorticoid receptor (Homo sapiens) (UniProt P04150); assay: qHTS assay for small molecule agonists of glucocorticoid receptor signaling (AID 588532; active means well fitted curve in the direction sought with a large enough effect in the signal ratio, with a control signal flat; the % refers to the signal ratio;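 further: 100% = dexamethasone at 0.1 µM and 0% = DMSO only wells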); conditions: HeLa MMTV-bla, beta-lactamase ratio, agonist, 18 h; activation: stronger effect = higher value, percent of dexamethasone control, DMSO zero
# Chain of Glucocorticoid receptor (Homo sapiens) (P04150 whole entry, looked up): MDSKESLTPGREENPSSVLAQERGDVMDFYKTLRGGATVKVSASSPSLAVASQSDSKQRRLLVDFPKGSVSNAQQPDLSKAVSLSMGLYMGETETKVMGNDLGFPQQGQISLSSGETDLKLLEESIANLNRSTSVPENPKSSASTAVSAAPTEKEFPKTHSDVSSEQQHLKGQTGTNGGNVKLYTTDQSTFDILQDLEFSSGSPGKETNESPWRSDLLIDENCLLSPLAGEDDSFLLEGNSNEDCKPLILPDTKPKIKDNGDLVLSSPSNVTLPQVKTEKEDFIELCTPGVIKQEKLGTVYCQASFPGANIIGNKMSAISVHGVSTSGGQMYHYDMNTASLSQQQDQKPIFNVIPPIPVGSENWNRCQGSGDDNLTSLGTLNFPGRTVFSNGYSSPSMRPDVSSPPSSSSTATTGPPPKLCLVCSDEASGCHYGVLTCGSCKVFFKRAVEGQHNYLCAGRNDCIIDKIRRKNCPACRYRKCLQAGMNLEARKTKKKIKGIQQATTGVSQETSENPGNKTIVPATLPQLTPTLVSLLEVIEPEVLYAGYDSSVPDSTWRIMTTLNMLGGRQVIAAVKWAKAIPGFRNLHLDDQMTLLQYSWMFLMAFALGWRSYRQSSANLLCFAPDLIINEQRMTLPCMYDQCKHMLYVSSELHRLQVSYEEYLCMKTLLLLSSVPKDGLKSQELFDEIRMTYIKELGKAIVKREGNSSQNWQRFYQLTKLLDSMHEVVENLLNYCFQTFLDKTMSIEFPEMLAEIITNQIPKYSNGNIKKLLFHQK
# Summary of the method: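 Using MMTV-bla HeLa cells in medium with 1% stripped FBS and 25 mM HEPES, compounds were titrated and incubated overnight-length (18 h). Beta-lactamase cleavage of CCF4 was quantified by dual-emission fluorescence.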
# [14] = target: Glucocorticoid receptor (Homo sapiens) (UniProt P04150); assay: qHTS assay for small molecule antagonists of glucocorticoid receptor signaling (AID 588533; active means well fitted inhibition curve with a large enough effect in the signal ratio, with a control signal flat, not every such curve was filed as active; the % refers to the signal ratio;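 further: cells stimulated with 2 nM dexamethasone as agonist; on the % scale 0 is the no-effect control and ±100 the full control effect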)
# Summary of the method: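 Antagonist-mode qHTS: compound titrations added to GRE-bla HeLa cells, then dexamethasone 2 nM final; 18 h, 37 C. CCF4 FRET fluorescence normalized to dexamethasone and DMSO; IC50 from Hill fit.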
# [15] = qHTS assay for small molecule antagonists of peroxisome proliferator-activated receptor delta signaling (AID 588535; active means well fitted inhibition curve with a large enough effect in the signal ratio, with a control signal flat, not every such curve was filed as active; the % refers to the signal ratio;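 on max response: cells co-treated with a PPAR-delta agonist as stimulator during compound exposure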); conditions: HEK293T PPARd-UAS-bla, beta-lactamase FRET ratio, 18 h; 460 nm channel
# Summary of the method: (§1)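 HEK293T PPAR-delta-UAS-bla cells, 4000/well, 2% charcoal/dextran FBS; 5 h 37 C; cpd titration; 18 h 37 C; CCF4 2 h RT; FI 460/530 nm; Hill fit → IC50, efficacy.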
# [16] = target: Peroxisome proliferator-activated receptor delta (Homo sapiens) (UniProt Q03181); assay: as above
# Summary of the method: as §1
# [17] = target: Peroxisome proliferator-activated receptor gamma (Homo sapiens) (UniProt P37231); assay: qHTS assay for small molecule agonists of peroxisome proliferator-activated receptor gamma signaling (AID 588536; active means well fitted curve in the direction sought with a large enough effect in the signal ratio, with a control signal flat, not every such curve was filed as active; the % refers to the signal ratio;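 further: 0% = DMSO basal wells and 100% = rosiglitazone at 2 µM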)
# Chain of Peroxisome proliferator-activated receptor gamma (Homo sapiens) (P37231 whole entry, looked up): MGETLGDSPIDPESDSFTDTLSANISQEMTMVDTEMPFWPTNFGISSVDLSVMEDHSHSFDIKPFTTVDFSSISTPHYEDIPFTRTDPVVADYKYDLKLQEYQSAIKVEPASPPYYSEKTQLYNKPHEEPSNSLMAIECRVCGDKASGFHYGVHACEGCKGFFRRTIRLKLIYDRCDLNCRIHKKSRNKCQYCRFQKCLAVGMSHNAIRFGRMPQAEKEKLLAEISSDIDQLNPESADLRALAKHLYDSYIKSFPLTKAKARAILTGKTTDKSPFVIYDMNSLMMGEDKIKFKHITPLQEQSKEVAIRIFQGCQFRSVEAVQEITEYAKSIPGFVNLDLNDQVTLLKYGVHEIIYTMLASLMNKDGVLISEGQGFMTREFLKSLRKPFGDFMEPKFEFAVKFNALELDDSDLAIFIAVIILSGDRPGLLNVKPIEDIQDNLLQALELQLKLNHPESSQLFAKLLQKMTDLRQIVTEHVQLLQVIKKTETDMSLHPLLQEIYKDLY
# Summary of the method: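 GeneBLAzer PPAR-gamma-UAS-bla HEK293 cells in 1% charcoal/dextran-treated FBS medium were treated 16 h at 37 C with compounds. Beta-lactamase activity was read by CCF4 ratio (460/530 nm). Response was normalized to 2 uM rosiglitazone (100%) and DMSO, then Hill-fitted for EC50 and efficacy.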
# [18] = target: Peroxisome proliferator-activated receptor gamma (Homo sapiens) (UniProt P37231); assay: qHTS assay for small molecule antagonists of peroxisome proliferator-activated receptor gamma signaling (AID 588537; active means well fitted inhibition curve with a large enough effect in the signal ratio, with a control signal flat, not every such curve was filed as active; the % refers to the signal ratio;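 further: reporter cells co-stimulated with 50 nM rosiglitazone agonist during compound treatment; % of control where 0% means no effect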)
# Summary of the method: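 Antagonist mode, beta-lactamase reporter in HEK293; charcoal/dextran FBS 1%; 3000 cells/well, 37 C 6-6.5 h; cpd titration + rosiglitazone 50 nM final, 16 h 37 C; CCF4, 2 h RT; 460/530 nm; Hill fit → IC50, efficacy.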
# [19] = qHTS assay for small molecule agonists of retinoid X receptor alpha signaling (AID 588544); conditions: HEK293T RXRa-UAS-bla, beta-lactamase reporter, 18 h; 530 nm emission;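 on activation: 0% = DMSO basal wells and 100% = reference agonist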
# [20] = target: Retinoic acid receptor RXR-alpha (Homo sapiens) (UniProt P19793); assay: as above
# Chain of Retinoic acid receptor RXR-alpha (Homo sapiens) (P19793 whole entry, looked up): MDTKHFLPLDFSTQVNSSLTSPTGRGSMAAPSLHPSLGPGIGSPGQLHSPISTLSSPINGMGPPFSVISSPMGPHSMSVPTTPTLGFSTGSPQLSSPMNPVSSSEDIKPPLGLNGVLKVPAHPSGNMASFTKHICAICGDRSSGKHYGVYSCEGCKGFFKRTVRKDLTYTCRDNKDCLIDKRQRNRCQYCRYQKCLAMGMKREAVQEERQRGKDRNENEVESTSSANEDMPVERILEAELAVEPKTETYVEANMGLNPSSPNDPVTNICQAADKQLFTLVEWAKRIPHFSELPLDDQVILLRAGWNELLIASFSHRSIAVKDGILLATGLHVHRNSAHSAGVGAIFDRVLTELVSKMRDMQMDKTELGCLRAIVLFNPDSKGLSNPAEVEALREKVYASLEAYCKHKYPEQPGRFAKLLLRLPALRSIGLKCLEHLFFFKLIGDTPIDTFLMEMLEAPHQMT
# [21] = qHTS assay for small molecule antagonists of retinoid X receptor alpha signaling (AID 588546; active means well fitted inhibition curve with a large enough effect in the signal ratio, with a control signal flat, not every such curve was filed as active; the % refers to the signal ratio;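 further: cells stimulated with 9-cis-retinoic acid as agonist; on the % scale 0 is the no-effect control and ±100 the full control effect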); conditions: HEK293T RXRa-UAS-bla, beta-lactamase ratio, antagonist mode; measured here: W530 green channel, cytotoxicity proxy
# Summary of the method: (§2)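 Beta-lactamase reporter inhibition, read as CCF4 fluorescence ratio (ex 405, em 460/530 nm) after 2 h at RT. HEK293T UAS-bla cells, 2500/well, were stimulated with 9-cis-RA at 500 or 100 nM final alongside test compound for 18 h at 37 C.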
# [22] = target: Retinoic acid receptor RXR-alpha (Homo sapiens) (UniProt P19793); assay: as above; conditions: HEK293T RXRa-UAS-bla, beta-lactamase ratio, antagonist mode
# Summary of the method: as §2
# [23] = qHTS assay for small molecule activators of the nuclear factor-kappa B (NF-kB) signaling pathway (AID 651749; active means well fitted activation curve with a large enough effect in the signal ratio; the % refers to the signal ratio; further: series mostly up to about 77 µM; % of control where 0% means no effect); conditions: NF-kB-bla ME-180 cells, beta-lactamase FRET ratio, 16 h; activation: stronger effect = higher value
# Summary of the method: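 Readout: beta-lactamase reporter driven by an NF-kB response element, detected fluorescently as loss of FRET. Cells were the ME-180 line, treated 16 hr at 37C with pin-transferred compound.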
# [24] = target: Nuclear receptor subfamily 1 group I member 2 (Rattus norvegicus) (UniProt Q9R1A7); assay: qHTS assay for small molecule activators of the rat pregnane X receptor (rPXR) signaling pathway (AID 651751; call rule not given here; further: 0% is about no effect); conditions: rPXR reporter cells, luciferase (One-Glo), 24 h
# Chain of Nuclear receptor subfamily 1 group I member 2 (Rattus norvegicus) (Q9R1A7 whole entry, looked up): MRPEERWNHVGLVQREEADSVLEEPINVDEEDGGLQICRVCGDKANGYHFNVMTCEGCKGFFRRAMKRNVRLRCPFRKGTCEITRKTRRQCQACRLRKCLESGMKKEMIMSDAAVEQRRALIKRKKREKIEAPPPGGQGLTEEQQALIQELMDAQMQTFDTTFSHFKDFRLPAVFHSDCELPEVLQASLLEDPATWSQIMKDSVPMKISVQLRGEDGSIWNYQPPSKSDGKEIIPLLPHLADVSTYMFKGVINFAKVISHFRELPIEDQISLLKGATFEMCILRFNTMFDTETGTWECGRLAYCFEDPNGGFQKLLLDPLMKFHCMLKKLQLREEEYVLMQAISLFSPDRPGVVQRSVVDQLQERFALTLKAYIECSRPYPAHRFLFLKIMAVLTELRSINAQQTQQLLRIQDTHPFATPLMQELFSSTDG
# [25] = qHTS assay for small molecule agonists of the antioxidant response element (ARE) signaling pathway (AID 651741; active means well fitted activation curve with a large enough effect in the signal ratio; the % refers to the signal ratio; further: potency means the concentration at half of the fitted maximal effect; on activation: % of control where 0% means no effect)
# Summary of the method: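 Quantitative HTS in HepG2 cells stably expressing an ARE-beta-lactamase reporter; 16 h compound exposure at 37 C, followed by 2 h room-temperature incubation with LiveBLAzer B/G FRET substrate and fluorescence measurement.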
# [26] = target: Cytochrome P450 3A4 (Homo sapiens) (UniProt P08684); assay: qHTS Assay for Inhibitors and Substrates of Cytochrome P450 3A4 (AID 884; active means well fitted curve in the direction sought with a large enough effect; an effect the other way counts as inactive or inconclusive; further: potency means the concentration at half of the fitted maximal effect; nearly all actives have a fitted effect of over 50% in size)
# Chain of Cytochrome P450 3A4 (Homo sapiens) (P08684 whole entry, looked up): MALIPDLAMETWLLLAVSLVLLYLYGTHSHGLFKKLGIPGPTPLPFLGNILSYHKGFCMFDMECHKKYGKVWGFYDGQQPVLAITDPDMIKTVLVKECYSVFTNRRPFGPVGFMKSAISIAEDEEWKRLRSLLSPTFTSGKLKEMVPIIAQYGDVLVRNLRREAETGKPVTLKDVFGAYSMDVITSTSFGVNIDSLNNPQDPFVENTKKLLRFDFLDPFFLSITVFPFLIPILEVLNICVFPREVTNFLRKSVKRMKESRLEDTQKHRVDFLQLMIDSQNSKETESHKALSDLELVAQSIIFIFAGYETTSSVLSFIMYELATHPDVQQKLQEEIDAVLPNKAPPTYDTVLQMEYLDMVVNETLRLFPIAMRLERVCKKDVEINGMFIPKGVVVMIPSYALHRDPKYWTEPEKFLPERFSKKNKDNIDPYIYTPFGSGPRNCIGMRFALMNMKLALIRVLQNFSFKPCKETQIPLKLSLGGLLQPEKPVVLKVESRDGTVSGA
# Summary of the method: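 20 nM human CYP3A4 with 25 uM Luciferin-PPXE (at KM) in 200 mM KPO4, preincubated 10 min with compound; NADPH regeneration started a 60 min RT reaction. Luciferin detected by luminescence, normalized to 57 uM ketoconazole as full inhibition.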
# [27] = target: Cytochrome P450 3A4 (Homo sapiens) (UniProt P08684); assay: qHTS Assay for Activators of Cytochrome P450 3A4 (AID 885; active means well fitted curve in the direction sought with a large enough effect; an effect the other way counts as inactive or inconclusive; further: nearly all actives have a fitted effect of over 65% in size)
# Summary of the method: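 Human CYP3A4 (20 nM) with Luciferin-PPXE at 25 uM (its KM) in 200 mM KPO4; 10 min compound preincubation, then NADPH regeneration and 60 min reaction at RT. Luciferin read by luminescence; normalized to 57 uM ketoconazole full inhibition.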
# [28] = MultiTox-Fluor Cytotoxicity Assay - LYMP1-001 - Live Cells (AID 947; active means well fitted curve in the direction sought with a large enough effect; an effect the other way counts as inactive or inconclusive;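 further: 0% = DMSO only and full inhibition = tetraoctylammonium bromide control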)
smiles,measurement,setting,value
CCCCCCc1ccc(N)cc1,activation,[1],-3.51% (inactive)
same,outcome,[2],inactive
CCCC(Cl)CCCC(Cl)CCC(Cl)CCC(Cl)CCC(Cl)CCCC(Cl)CCC (centres undefined),activation,[1],1.98% (inactive)
same,outcome,[2],inactive
CCC(=O)C1C(=O)CC(C(=O)O)CC1=O (centres undefined),activation,[1],-1.69% (inactive)
same,outcome,[2],inactive
CCOCCOCCOC(C)=O,activation,[1],-3.45% (inactive)
same,outcome,[2],inactive
O=S(=O)(O)c1ccc(N=Nc2c(O)ccc3cc(S(=O)(=O)O)ccc23)cc1,activation,[1],-1.3% (inactive)
same,outcome,[2],inactive
[Cu+2].[O-]c1cccc2cccnc12.[O-]c1cccc2cccnc12,activation,[1],-9.69% (inactive)
same,outcome,[3],inactive
same,Potency,[4],inactive
same,activation,[5],-8.29% (inactive)
same,activation,[6],-12.2% (inactive)
same,max response,[7],-9.55% (inactive)
same,Potency,[8],inactive
same,Potency,[9],11.2 µM (active)
same,Potency,[10],31.6 µM (active)
same,Potency,[11],inactive
same,outcome,[12],inactive
CNc1ccc(O)cc1,activation,[1],3.85% (inactive)
same,outcome,[2],inactive
O=C(O)COc1ccc(Cl)cc1,activation,[13],-1.72% (inactive)
same,Potency,[14],inactive
same,outcome,[2],inactive
same,max response,[15],9.9%
same,Potency,[16],inactive
same,Potency,[17],inactive
same,Potency,[18],inactive
same,outcome,[3],inactive
same,max response,[19],18.4%
same,Potency,[20],inactive
same,Potency,[4],inactive
same,max response,[21],0.278%
same,max response,[22],-13.3% (inactive)
same,activation,[5],-0.56% (inactive)
same,activation,[23],-0.213% (inactive)
same,activation,[6],1.68% (inactive)
same,max response,[7],-2.55% (inactive)
same,Potency,[8],inactive
same,max response,[9],1.53% (inactive)
same,max response,[10],-5.08% (inactive)
same,Potency,[11],inactive
same,max response,[24],-5.77% (inactive)
same,outcome,[12],inactive
Oc1ccc2ccccc2c1N=Nc1ccccc1,activation,[1],3.78% (inactive)
same,Potency,[6],14.1 µM (active)
c1ccc(B(c2ccccc2)c2ccccc2)cc1,activation,[1],2.92% (inactive)
same,outcome,[2],inactive
Cc1ccc([N+](=O)[O-])cc1N,activation,[1],-0.807% (inactive) and -1.04% (inactive)
same,outcome,[2],inactive
same,Potency,[25],33.5 µM (active) and inactive
CC1(C)CC(N=C=O)CC(C)(CN=C=O)C1 (centres undefined),Potency,[26],25.1 µM (active)
same,Potency,[27],inactive
same,activation,[1],-0.574% (inactive) and 2.35% (inactive)
CN(C)C=O,Potency,[28],inactive
same,activation,[1],-2.96% (inactive) and -2.36% (inactive) and -5.04% (inactive)
same,max response,[19],2.34% and -5.07% and -17.6%
CCc1nn(C)c(C(=O)NCc2ccc(C(C)(C)C)cc2)c1Cl,activation,[1],2.45% (inactive)
same,outcome,[3],inactive
same,Potency,[5],0.355 µM (active)
same,activation,[23],2.69% (inactive)
same,activation,[6],6.31% (inactive)
same,Potency,[8],inactive
same,max response,[10],-25.1% (inactive)
c1ccc(-c2ccc(-c3ccccc3)cc2)cc1,activation,[1],2.41% (inactive)
same,outcome,[2],inactive
same,Potency,[25],19.3 µM (active)
